# Test results: PubChem BioAssay AID602405 (Broad Institute, 2012)
# In all, about 360,000 compounds went through this assay and about 350 (0.097%) were called active. Rule as the data show it: active = inhibition above about 16% (passing the limit was not always enough); inconclusive = no clear call, values can overlap the other calls; inactive = below that. The list comes from a sample in which actives are over-represented; it also holds similar structures and randomly drawn compounds.
# Test system: UDP-N-acetylbacillosamine N-acetyltransferase PglD (Campylobacter jejuni)
# Test: blockers of PglD enzyme activity – biochemical, DTNB colorimetric, single point, primary screen (AID 602405)
# Conditions: purified PglD enzyme, DTNB colorimetric CoA detection; at 12.5 µM; hits give high values
row,Structure (SMILES),inhibition
1,Cc1noc(C)c1NC(=O)N(C)C[C@@H]1Oc2ccc(NS(C)(=O)=O)cc2C(=O)N([C@H](C)CO)C[C@@H]1C,-1.3% (inactive)
2,CCCC#Cc1cnc2c(c1)C(=O)N([C@H](C)CO)C[C@H](C)[C@H](CN(C)C(=O)Cc1ccncc1)O2,0.18% (inactive)
3,CSc1ccc(S(=O)(=O)NCc2ccc(Cl)cc2)cc1,26.5% (active)
4,C[C@H](CO)N1C[C@H](C)[C@H](CN(C)C(=O)Nc2ccc(C(F)(F)F)cc2)Oc2ccc(N(C)C)cc2CC1=O,1.24% (inactive)
5,C=CC1=C(C(=O)O)N2C(=O)[C@@H](NC(=O)/C(=N\OCC(=O)O)c3csc(N)n3)[C@H]2SC1,-2.51% (inactive)
6,CCCC#Cc1ccc([C@H]2[C@@H](CO)N(C(=O)C3CC3)[C@H]2C#N)cc1,0.491% (inactive)
7,C[C@H]1CN([C@@H](C)CO)C(=O)c2cc(-c3cccc(F)c3)cnc2O[C@@H]1CN(C)Cc1cncnc1,4.73% (inactive)
8,CC(NC(=O)c1ccc(Cl)cc1)C(=O)N1CCCCC1 (stereo not given),24% (active)
9,CC(C)NC(=O)Nc1ccc2c(c1)C(=O)N([C@H](C)CO)C[C@@H](C)[C@@H](CN(C)S(=O)(=O)c1ccc(Cl)cc1)OCCCC[C@H](C)O2,1.05% (inactive)
10,C[C@H]1CN([C@@H](C)CO)C(=O)c2cccc(NC(=O)C3CCOCC3)c2O[C@H]1CN(C)S(C)(=O)=O,-0.415% (inactive)
11,C[C@@H]1CN([C@H](C)CO)C(=O)c2cc(C#Cc3ccccn3)cnc2O[C@H]1CN(C)CC1CCOCC1,14.4% (inactive)
12,COc1ccc(CNC(=O)C2CCN(C(=O)c3ccccc3)CC2)cc1,-3.01% (inactive)
13,C[C@@H]1CN([C@H](C)CO)C(=O)Cc2cc(NS(=O)(=O)c3cccs3)ccc2O[C@H]1CN(C)C(=O)Nc1ccc2c(c1)OCO2,2.77% (inactive)
14,COc1ccc(S(=O)(=O)N(C)C[C@H]2OCCCC[C@H](C)Oc3ccc(NC(=O)Nc4ccc(F)cc4)cc3C(=O)N([C@@H](C)CO)C[C@H]2C)cc1,-0.001% (inactive)
15,C[C@@H]1CN([C@H](C)CO)S(=O)(=O)c2ccc(/C=C/c3ccccc3)cc2O[C@@H]1CN(C)C(=O)Nc1ccc(F)cc1,4.65% (inactive)
16,C[C@@H]1CN([C@@H](C)CO)C(=O)c2cccc(NS(=O)(=O)c3ccc(Cl)cc3)c2O[C@@H]1CN(C)C(=O)Nc1ccccc1,0.684% (inactive)
17,CCC(=O)Nc1ccc2c(c1)C(=O)N(C)C[C@@H](OC)[C@@H](C)CN(Cc1ccccc1OC)[C@H](C)CO2,0.2% (inactive)
18,CCCNC(=O)N(C)C[C@H]1Oc2ncc(-c3cccc(C#N)c3)cc2C(=O)N([C@@H](C)CO)C[C@H]1C,0.216% (inactive)
19,Cc1noc(C)c1S(=O)(=O)Nc1ccc2c(c1)C(=O)N([C@@H](C)CO)C[C@@H](C)[C@H](CN(C)Cc1ccc(-c3ccccc3)cc1)O2,-0.726% (inactive)
20,C[C@H]1CCCCO[C@H](CN(C)CC2CC2)[C@@H](C)CN([C@@H](C)CO)C(=O)c2cc(NS(C)(=O)=O)ccc2O1,32% (inactive)
